# In the antibiotic and cytotoxicity screens of Wong et al. (2023):
# Out of some 39,000 compounds screened, about 500 (1.3%) were called active. The list comes from a sample in which actives are over-represented; it also holds similar structures and randomly drawn compounds.
# System: S. aureus RN4220
# Assay: growth inhibition call (relative growth <= 0.2)
# Details: 50 µM
row,SMILES,growth inhibition call
1,Cc1cccnc1[C@@H](NC(=O)C1CCN(CCOc2ccc(Cl)cc2Cl)CC1)c1ccc(F)cc1,active
2,Nc1ccc(Oc2ccc3ccccc3c2Cl)c(Cl)c1,active
3,Cc1ccc(S(=O)(=O)N(C)C[C@@H]2Oc3ccc(N(C)C)cc3CC(=O)N([C@@H](C)CO)C[C@@H]2C)cc1,inactive
4,C[C@@H]1CCCCO[C@@H](CN(C)C(=O)C2CCCCC2)[C@H](C)CN([C@@H](C)CO)C(=O)c2cc(NC(=O)Nc3ccc(C(F)(F)F)cc3)ccc2O1,inactive
5,COCC#Cc1cnc2c(c1)C(=O)N([C@H](C)CO)C[C@@H](C)[C@H](CN(C)C(=O)Nc1ccc(OC)cc1)O2,inactive
6,CC(=O)N1[C@@H]2c3ccc(-c4ccccc4)c(=O)n3C[C@H]1[C@H](CO)[C@H]2C(=O)N1CCN(C)CC1,inactive
7,CN(C)c1cc(NC(=O)CNC(C)(C)C)c(O)c2c1C[C@H]1C[C@H]3[C@H](N(C)C)C(=O)C(C(N)=O)=C(O)[C@@]3(O)C(=O)[C@H]1C2=O,inactive
8,Cn1cnc(S(=O)(=O)N2C[C@H](O)COC[C@@H]3O[C@@H](CC(=O)NC4CCCC4)CC[C@H]32)c1,inactive
9,C[C@@H]1CCCCO[C@H](CN(C)Cc2ccc(C(F)(F)F)cc2)[C@@H](C)CN([C@@H](C)CO)C(=O)c2cc(NS(=O)(=O)c3ccc(Cl)cc3)ccc2O1,inactive
10,C[C@H]1CCCCO[C@H](CN(C)CC2CCCCC2)[C@@H](C)CN([C@@H](C)CO)C(=O)c2cc(NC(=O)C3CCCCC3)ccc2O1,inactive
11,CCc1ccc(OC[C@@H](O)CN)cc1,inactive
12,Cc1cn([C@@H]2C[C@@H](O)[C@H](CO)O2)c(=O)[nH]c1=O,inactive
13,CCn1cc(C(=O)O)c(=O)c2cc(F)c(N3CCNCC3)cc21,active
14,CCNC(=O)[C@@H]1[C@@H](CO)[C@@H]2Cn3c(ccc(-c4ccc(OC)cc4)c3=O)[C@H]1N2S(C)(=O)=O,inactive
15,Cc1noc(C)c1NC(=O)N(C)C[C@@H]1Oc2ccc(NC(=O)Nc3ccc(C(F)(F)F)cc3)cc2C(=O)N([C@H](C)CO)C[C@@H]1C,inactive
16,C[C@@H]1CN([C@@H](C)CO)C(=O)c2cc(NC(=O)Nc3cccc4ccccc34)ccc2O[C@@H]1CN(C)S(=O)(=O)c1ccc(F)cc1,inactive
17,O=C(Nc1ccc(Cl)cc1)Nc1ccc(Cl)c(Cl)c1,active
18,Oc1ccc(C=Cc2cc(O)cc(O)c2)cc1,inactive
19,CC(=O)[C@]1(N)Cc2c(O)c3c(c(O)c2[C@@H](O[C@H]2C[C@H](O)[C@H](O)CO2)C1)C(=O)c1ccccc1C3=O,inactive
20,C[C@@H]1CCCCO[C@H](CN(C)C(=O)CCC(F)(F)F)[C@@H](C)CN([C@@H](C)CO)C(=O)c2cc(NS(=O)(=O)c3ccc(F)cc3)ccc2O1,inactive
21,C[C@@H]1CN([C@@H](C)CO)C(=O)c2c(c3ccccc3n2C)-c2ccccc2CO[C@@H]1CN(C)Cc1cccc(C(F)(F)F)c1,inactive
22,C[C@@H]1CN([C@H](C)CO)C(=O)c2cc(NS(=O)(=O)c3ccccc3)ccc2O[C@@H](C)CCCCO[C@@H]1CN(C)C(=O)c1ccccc1,inactive

row,SMILES,growth inhibition call
1,C[C@H](CO)N1C[C@H](C)[C@@H](CN(C)Cc2ccc(Oc3ccccc3)cc2)Oc2c(NC(=O)C3CCCCC3)cccc2C1=O,inactive
2,Cn1cnc(CCNC(=O)C[C@@H]2CC[C@H]3[C@@H](COC[C@@H](O)CN3C(=O)Nc3ccc(Cl)cc3)O2)c1,inactive
3,COc1cccc(OC)c1C(=O)NN,inactive
4,C[C@@H]1CCCCO[C@@H](CN(C)S(=O)(=O)c2ccccc2)[C@@H](C)CN([C@H](C)CO)C(=O)c2cc(NS(=O)(=O)c3ccc(Cl)cc3)ccc2O1,inactive
5,CO/N=C(\C(=O)N[C@@H]1C(=O)N2C(C(=O)O[C@@H](C)OC(C)=O)=C(COC(N)=O)CS[C@H]12)c1ccco1,inactive
6,C[C@H](CO)N1C[C@H](C)[C@H](CN(C)Cc2ccncc2)Oc2ccc(NC(=O)Nc3cccc4ccccc34)cc2CC1=O,inactive
7,CC(=O)NCC1CN(c2ccc(N3CCOCC3)c(F)c2)C(=O)O1 (stereo unspecified),active
8,C[C@@H]1CCCCO[C@@H](CN(C)Cc2ccc(C(=O)O)cc2)[C@@H](C)CN([C@H](C)CO)C(=O)c2cc(NC(=O)Nc3ccc(F)cc3)ccc2O1,inactive
9,C[C@H](CO)N1C[C@H](C)[C@H](CN(C)S(=O)(=O)c2ccc3ccccc3c2)OCc2cnnn2CCCC1=O,inactive
10,CC1(C)Cc2c(-c3ccccc3)c(-c3ccc(Cl)cc3)c(CC(=O)O)n2C1,active
11,C[C@H]1CN([C@@H](C)CO)C(=O)Cc2cc(NC(=O)Nc3cccc4ccccc34)ccc2O[C@H]1CN(C)Cc1ccc(Oc2ccccc2)cc1,inactive
12,COc1ccc(NC(=O)N(C)C[C@@H]2Oc3c(NC(=O)Nc4ccc(C(F)(F)F)cc4)cccc3C(=O)N([C@@H](C)CO)C[C@@H]2C)cc1,active
13,Cl.N=C(NN=Cc1ccc(Cl)cc1)NN=Cc1ccc(Cl)cc1,inactive
14,O=C(N[C@H]1C=C[C@H](CC(=O)N2CCOCC2)O[C@@H]1CO)c1ccc2c(c1)OCO2,inactive
15,Cc1noc(C)c1NC(=O)Nc1ccc2c(c1)C(=O)N([C@H](C)CO)C[C@H](C)[C@@H](CN(C)C(=O)NC1CCCCC1)OCCCC[C@@H](C)O2,inactive
16,C[C@H](CO)N1C[C@H](C)[C@H](CN(C)C(=O)CCCN(C)C)OCCCC[C@H](C)Oc2ccc(NS(C)(=O)=O)cc2C1=O,inactive
17,CCOc1ccc2ccccc2c1C(=O)NC1C(=O)N2C1SC(C)(C)C2C(=O)[O-].[Na+] (stereo unspecified),active
18,Cc1ccc(-c2ccc3c(c2)O[C@H](CN(C)C(=O)NC(C)C)[C@@H](C)CN([C@@H](C)CO)S3(=O)=O)cc1,inactive
19,O=C(CN1CCOCC1)N[C@H]1CC[C@@H](CCNC(=O)C2CCCCC2)O[C@H]1CO,inactive
20,Cc1ccc(C(=O)O)c(=O)n1C,inactive
21,CC[C@H]1OC(=O)[C@H](C)[C@@H](O[C@H]2C[C@@](C)(OC)[C@@H](O)[C@H](C)O2)[C@H](C)[C@@H](O[C@@H]2O[C@H](C)C[C@H](N(C)C)[C@H]2O)[C@](C)(O)C[C@@H](C)CN(C)[C@H](C)[C@@H](O)[C@]1(C)O,inactive
22,CON=C(C(=O)NC1C(=O)N2C(C(=O)OCOC(=O)C(C)(C)C)=C(C=Cc3scnc3C)CSC12)c1csc(N)n1 (stereo unspecified),active

row,SMILES,growth inhibition call
1,CO[C@H]1/C=C\O[C@@]2(C)Oc3c(C)c(O)c4c(c3C2=O)[C@]2(C=C(NC(=O)/C(C)=C\C=C/[C@@H](C)[C@@H](O)[C@@H](C)[C@@H](O)[C@@H](C)[C@@H](OC(C)=O)[C@@H]1C)C4=O)OCC(=O)O2,active
2,C[C@@H]1CN([C@H](C)CO)C(=O)c2cccc(NC(=O)Nc3ccc(F)cc3)c2O[C@H]1CN(C)Cc1ccc(Oc2ccccc2)cc1,inactive
3,CO[C@@H]1CN(C)C(=O)c2ccc(NC(=O)Nc3ccc(F)cc3)cc2OC[C@@H](C)N(C(=O)c2ccc(F)cc2)C[C@H]1C,inactive
4,C[C@@H]1CN([C@@H](C)CO)C(=O)Cc2cc(NS(=O)(=O)c3ccccc3)ccc2O[C@@H]1CN(C)Cc1ccc(-c2ccccc2)cc1,inactive
5,C[C@@H]1CN([C@@H](C)CO)C(=O)c2cc(NS(=O)(=O)c3cccs3)ccc2O[C@@H]1CN(C)CC1CC1,inactive
6,C[N+](C)(C)CCCCNC(=O)[C@@H]1C[C@@H]2C(=O)N[C@@H](CCCC[N+](C)(C)C)C(=O)N2[C@@H]1c1cccc(OCCO)c1,inactive
7,Cc1noc(C)c1S(=O)(=O)Nc1cccc2c1O[C@@H](CN(C)S(=O)(=O)c1cccs1)[C@@H](C)CN([C@H](C)CO)C2=O,inactive
8,O=C(C[C@@H]1CC[C@H]2[C@@H](COC[C@@H](O)CN2C(=O)Nc2ccc(C(F)(F)F)cc2)O1)NCCc1ccncc1,active
9,C[C@H](CO)N1C[C@H](C)[C@@H](CN(C)C(=O)Nc2ccc(C(F)(F)F)cc2)OCc2cnnn2CCCC1=O,inactive
10,COc1ccc(NC(=O)N(C)C[C@H]2Oc3c(NC(=O)c4cc(C)nn4C)cccc3C(=O)N([C@H](C)CO)C[C@H]2C)cc1,inactive
11,Cc1noc(C)c1NC(=O)Nc1ccc2c(c1)C(=O)N([C@H](C)CO)C[C@@H](C)[C@H](CN(C)S(=O)(=O)c1cn(C)cn1)O2,inactive
12,CCOc1nc2cccc(C(=O)O[C@@H](C)OC(=O)OC3CCCCC3)c2n1Cc1ccc(-c2ccccc2-c2nn[nH]n2)cc1,active
13,CCCCCCCCCCCCCCCC(=O)OCC(NC(=O)C(Cl)Cl)C(O)c1ccc([N+](=O)[O-])cc1 (stereo unspecified),inactive
14,C[C@H]1CCCCO[C@@H](CN(C)S(=O)(=O)c2ccccc2)[C@@H](C)CN([C@@H](C)CO)C(=O)c2cc(NC(=O)c3ccccc3)ccc2O1,inactive
15,COC(=O)[C@H](Cc1ccc(-n2cc(C(=O)NO)nn2)cc1)N1C[C@](C)(OC)O[C@@H](Cc2ccccc2)[C@H]1/C=C/C1CC1,inactive
16,CN1C(=O)c2cc(NC(=O)C3CCC3)ccc2OC[C@@H]2O[C@H](CC(=O)NCCc3ccncc3)CC[C@@H]21,inactive
17,COc1cc(Cc2cc3c(c(CCc4ccccc4)n2)[Si](C(C)C)(C(C)C)O[C@H]3c2ccccc2)cc(OC)c1OC,active
18,Cc1cc(=O)n2nc(C(=O)O)nc2[nH]1,inactive
19,C[C@H]1CN([C@@H](C)CO)C(=O)Cc2cc(NS(=O)(=O)c3cn(C)cn3)ccc2O[C@@H]1CN(C)Cc1ccncc1,inactive
20,CC1CCc2cc(F)cc3c(=O)c(C(=O)O)cn1c23 (stereo unspecified),active
21,CCCCCCc1ccc(O)cc1O.Nc1c2ccccc2nc2ccccc12,inactive
22,CC(C)NC(=O)N(C)C[C@@H]1Oc2ccc(NC(=O)CCCN(C)C)cc2CC(=O)N([C@@H](C)CO)C[C@H]1C,inactive
